Assay results as given in PubChem BioAssay (NCI).
“And” between values parts separate entries of the source, which are not always exact repeats. Identical values can stand only once. The panel holds about 83,000 compounds, 20% with a hit somewhere; the sample as a whole holds those more often.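 A percent growth of 40 corresponds to 60% growth inhibition; 0 means no net growth; -100 means all cells died. Active threshold: below 10.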 The source made the active and inactive calls.

What follows are compounds tested on MDA-MB-468 breast (assay: NCI-60 one-dose screen, 48 h (100 = growth as untreated, 0 = no growth, -100 = all killed)). Settings: 10 µM unless noted.

Compound	growth
O=C(CC(C(=O)c1ccccc1)N1CCN(Cc2ccccc2)CC1)c1ccccc1 (stereo not given)	70.1% (inactive)
CCCCOC(=O)OCc1cc(=O)c(O)co1	97.5% (inactive)
COc1ccc(/C=C2\CN(C(=O)CCN3CCC(=NO)CC3)C/C(=C\c3ccc(OC)cc3)C2=O)cc1	-27.5% (active)
CC(C)C/C(=N\NC(=O)c1ccncc1)c1cc(Cl)ccc1O	-1.67% (active)
CC1NC(=O)NC1CCCCCC(=O)O (stereo not given)	101% (inactive)
Cc1c(N)ccc(-c2ccc(N)c(C)c2S(=O)(=O)O)c1S(=O)(=O)O	115% (inactive)
Cc1cccc(NC(=O)c2sc3nc4c(cc3c2N)CN(Cc2ccccc2)CC4)c1C	24.4% (inactive)
CC1=NN(c2ccccc2)C(=O)/C1=C\N1CC(=O)NC1=S	101% (inactive)
COc1ccc(OC)c2c1[nH]c(=O)c1c3ncccc3cn21	12.2% (inactive)
Cc1ccc2nc(NC(=O)CSc3nc(-c4ccccc4)c(C#N)c4nnnn34)sc2c1	107% (inactive)
Cc1nc2ccccc2c(/C=C/c2ccc(Cl)cc2)c1C(=O)/C=C/c1ccc(C(F)(F)F)cc1	-65.8% (active)
CCc1ccc(C2=C(O)C(=O)C(c3ccc(CC)cc3)=C(O)C2=O)cc1	-2.72% (active)
O=[N+]([O-])c1ccc(N=Nc2c(O)c(N=Nc3cc([N+](=O)[O-])cc([N+](=O)[O-])c3O)cc(N=Nc3cc(S(=O)(=O)O)cc4cc(S(=O)(=O)O)cc(O)c34)c2O)cc1	100% (inactive)
COCCCNc1nc(NC(=O)c2cc(OC)cc(OC)c2)cc(-c2cccnc2)n1	94.8% (inactive)
O=C(O)COc1ccc(F)cc1	98.8% (inactive)
N#Cc1c(N)nc2c(nnn2-c2cccc(C(F)(F)F)c2)c1N	76.4% (inactive)
Cc1cc(Nc2ccc3c(c2)OCO3)c2cc3c(cc2n1)OCO3	26.5% (inactive)
CCCCCCC(=O)C(C)C	98.8% (inactive)
CC(C)(C)C1=CC(=O)C(C(C)(C)C)=CC1=O	96.7% (inactive)
CCC(C)(c1ccc(O)c(C)c1)c1ccc(O)c(C)c1	70.1% (inactive)

Compound	growth
O=C(O)c1cccc2c1-c1ccccc1C2=O	116% (inactive)
CC(=O)Nc1ccc(O)cc1	105% (inactive) and 111% (inactive)
Nc1cc(Cl)cc2cccnc12	92.7% (inactive)
CN1CCCCC1CCN1c2ccccc2Sc2ccc(Br)cc21 (stereo not given)	32.1% (inactive)
Cn1c2c(c(=O)[nH]c1=O)NC1=C(C(=O)c3ccccc31)C1(C=C(O)c3ccccc31)N2 (stereo not given)	100% (inactive)
O=C(O)C1C2C=CC(C2)C1C(=O)O (stereo not given)	119% (inactive) and 22.9% (inactive) and 92.2% (inactive)
COc1ccc(OC)c(CCn2cncc2-c2c[nH]c3ccc(Cl)cc23)c1	-14.9% (active)
C=C(C)[C@@H]1CC[C@]2(C=NCCCNCCCCNCCCN)CC[C@]3(C)[C@H](CC[C@@H]4[C@@]5(C)CCCNC(C)(C)[C@@H]5CC[C@]43C)[C@@H]12	98.5% (inactive)
CC1(C)CC[C@]2(CO)CC[C@]3(C)[C@H](CC[C@@H]4[C@@]5(C)CC[C@H](O)C(C)(C)[C@@H]5CC[C@]43C)[C@H]2[C@H]1O	101% (inactive)
O=C1Nc2ccccc2/C1=C/c1cccn1CCCCn1c2ccccc2c(=O)c2ccccc21	51% (inactive)
Cc1ccc(Cn2c(-c3nonc3N)nc3ccccc32)cc1	58.8% (inactive)
C[C@H]1O[C@@H](O[C@H]2[C@@H](O)C[C@H](O[C@H]3[C@@H](O)C[C@H](O[C@H]4CC[C@]5(C)C6CC[C@]7(C)[C@@H](C8=CC(=O)OC8)CC[C@]7(O)C6CC[C@@H]5C4)O[C@@H]3C)O[C@@H]2C)C[C@H](O)[C@@H]1O (stereo not given in full)	-60% (active)
O=C1C=C(O)C(=O)C(CC2=C(O)C(=O)C=C(O)C2=O)=C1O	98.7% (inactive)
COc1cccc(C(=O)NNC(=O)c2cccc3ccccc23)c1	111% (inactive)
Nc1nc(N)c2cc(Sc3ccc(Cl)cc3)ccc2n1	18.7% (inactive)
COc1cc(NC(=O)CCl)ccc(=O)c1	75.6% (inactive)
Cc1ccc(S(=O)(=O)c2ccc3[nH]c(=O)[nH]c(=O)c3c2)cc1	102% (inactive)
COC(=O)c1c(C)nc(Nc2nc3ccccc3s2)nc1-c1ccc(Cl)cc1Cl	104% (inactive)
Cc1cc2ccccc2cn1	96.6% (inactive) and 102% (inactive)
S=C(Nc1ccccc1)N1CCCCC1	90.3% (inactive)
